{"source": "the supplement of paper PMC11624193", "about": "“Coupling cellular drug-target engagement to downstream pharmacology with CeTEAM” (Nature Communications, 2024)", "note": "Where a name gives a salt, the structure may show the parent alone. Unmarked numbers belong to inactive results.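 Rule for the calls: active = log2 fold change beyond 2 SD from the library mean after excluding viability outliers; inactive = within 2 SD.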"}
{"molecular_target": "PARP1 L713F-nLuc biosensor (HCT116) (UniProt P09874)", "sequence (P09874 whole entry L713F, looked up)": "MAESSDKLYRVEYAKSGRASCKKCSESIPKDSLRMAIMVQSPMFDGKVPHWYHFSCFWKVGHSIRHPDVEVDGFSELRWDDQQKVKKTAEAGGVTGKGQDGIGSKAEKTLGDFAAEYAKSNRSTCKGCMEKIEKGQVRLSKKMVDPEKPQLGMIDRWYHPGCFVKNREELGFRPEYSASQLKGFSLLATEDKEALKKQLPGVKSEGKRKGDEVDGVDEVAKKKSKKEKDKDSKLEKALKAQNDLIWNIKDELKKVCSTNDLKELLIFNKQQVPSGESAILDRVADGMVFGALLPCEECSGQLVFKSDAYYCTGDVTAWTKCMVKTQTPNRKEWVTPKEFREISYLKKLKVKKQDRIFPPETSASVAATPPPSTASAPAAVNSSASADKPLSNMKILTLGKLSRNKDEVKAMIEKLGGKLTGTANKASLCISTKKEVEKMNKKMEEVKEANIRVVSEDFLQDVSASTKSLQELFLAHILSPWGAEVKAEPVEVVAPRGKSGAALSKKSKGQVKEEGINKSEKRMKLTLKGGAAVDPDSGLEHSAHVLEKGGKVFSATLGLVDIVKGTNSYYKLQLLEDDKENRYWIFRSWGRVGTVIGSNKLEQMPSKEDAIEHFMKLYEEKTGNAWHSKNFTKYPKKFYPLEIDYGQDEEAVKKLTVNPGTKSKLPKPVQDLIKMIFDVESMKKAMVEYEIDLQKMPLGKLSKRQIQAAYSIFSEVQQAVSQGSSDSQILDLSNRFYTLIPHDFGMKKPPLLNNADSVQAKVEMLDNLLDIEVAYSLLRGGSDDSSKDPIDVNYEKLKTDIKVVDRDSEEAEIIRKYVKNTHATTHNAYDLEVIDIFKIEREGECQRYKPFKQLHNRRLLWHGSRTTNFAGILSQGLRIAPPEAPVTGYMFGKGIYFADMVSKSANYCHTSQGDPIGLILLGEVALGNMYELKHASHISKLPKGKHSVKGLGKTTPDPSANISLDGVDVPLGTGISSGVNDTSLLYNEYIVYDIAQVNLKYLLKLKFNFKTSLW", "test": "PARP1 L713F-nLuc/akaLuc ratio relative to DMSO control (biosensor stabilization) (fold change); higher = more PARP1 biosensor stabilization (target engagement / stabilizer), active = hit call of the paper", "conditions": "stock concentration (mM; final µM = stock mM x 1): 10; 24 h"}
{"compound": "Cc1c(-c2cnccn2)ssc1=S", "note": "[Oltipraz]", "PARP1 L713F-nLuc/akaLuc ratio": 0.846}
{"compound": "COc1cc2c(NC3CCN(C(C)C)CC3)nc(N3CCC(F)(F)CC3)nc2cc1OCCCN1CCCC1", "PARP1 L713F-nLuc/akaLuc ratio": 1.03}
{"compound": "CC(=O)Nc1cc(Oc2ccc3c(nc(Nc4ccc(F)cc4F)n3C)c2C)ccn1", "PARP1 L713F-nLuc/akaLuc ratio": 0.89}
{"compound": "CC1(C)C(=O)NC2=C1C(=O)C(=O)c1ccccc12", "PARP1 L713F-nLuc/akaLuc ratio": 0.888}
{"compound": "COC(=O)c1ccc(OC(=O)CCCCCCC(=O)NO)cc1", "note": "[Remetinostat]", "PARP1 L713F-nLuc/akaLuc ratio": 1.25}
{"compound": "O=C(Nc1ccccc1-c1cn2c(CN3CCNCC3)csc2n1)c1cnc2ccccc2n1", "PARP1 L713F-nLuc/akaLuc ratio": 1}
{"compound": "CS(=O)(=O)c1ccc(-c2cnc(N)c(C(=O)Nc3ccccc3)n2)cc1", "PARP1 L713F-nLuc/akaLuc ratio": 1.46}
{"compound": "CC(C)=CC(=O)O[C@H]1Cc2cc3ccc(=O)oc3cc2OC1(C)C", "note": "[Decursin]", "PARP1 L713F-nLuc/akaLuc ratio": 0.768}
{"compound": "C=CC(=O)N1CCC[C@@H](n2nc(-c3ccc(Oc4ccccc4)cc3)c3c(N)ncnc32)C1", "PARP1 L713F-nLuc/akaLuc ratio": 0.773}
{"compound": "CN(C)C(=N)NC(=N)N", "note": "[Metformin]", "PARP1 L713F-nLuc/akaLuc ratio": 1.5}
{"compound": "CC[C@H](C)n1cc(C)c2c(C(=O)NCc3c(C)cc(C)[nH]c3=O)cc(-c3ccc(N4CCNCC4)nc3)cc21", "PARP1 L713F-nLuc/akaLuc ratio": 1.03}
{"compound": "COc1cc2c(NC3CCN(C(C)C)CC3)nc(C3CCCCC3)nc2cc1OCCCN1CCCC1", "PARP1 L713F-nLuc/akaLuc ratio": 0.748}
{"compound": "CN(C)c1nc2c(Br)c(Br)c(Br)c(Br)c2n1CC(=O)O", "PARP1 L713F-nLuc/akaLuc ratio": 1.02}
{"compound": "Nc1ncn([C@@H]2O[C@H](CO)[C@@H](O)[C@H]2O)c(=O)n1", "note": "[Azacitidine]", "PARP1 L713F-nLuc/akaLuc ratio": "4.35 (active)"}
{"compound": "CS(=O)(=O)c1ccc(Oc2cc(F)cc(C#N)c2)c2c1C(O)C(F)C2", "note": "(configuration not stated)", "PARP1 L713F-nLuc/akaLuc ratio": 0.836}
{"compound": "COc1cc2ccc(=O)oc2cc1O[C@@H]1O[C@H](CO)[C@@H](O)[C@H](O)[C@H]1O", "note": "[Scopolin]", "PARP1 L713F-nLuc/akaLuc ratio": 1.04}
{"compound": "CC/C(=C(\\c1ccccc1)c1ccc(OCCNC)cc1)c1ccccc1", "note": "[N-Desmethyltamoxifen (hydrochloride)]", "PARP1 L713F-nLuc/akaLuc ratio": 0.968}
{"compound": "CNC(=O)c1cc(Oc2ccc(NC(=O)Nc3ccc(Cl)c(C(F)(F)F)c3)c(F)c2)ccn1", "note": "[Regorafenib (BAY 73-4506)]", "PARP1 L713F-nLuc/akaLuc ratio": 0.687}
{"compound": "O=C(/C=C\\n1cnc(-c2cc(C(F)(F)F)cc(C(F)(F)F)c2)n1)NNc1cnccn1", "note": "[Selinexor (KPT-330)]", "PARP1 L713F-nLuc/akaLuc ratio": 0.434}
{"compound": "CNc1nc(-c2ccc3c(N)n[nH]c3c2)cc(N2C[C@@H](C(=O)NC3CCCCC3)CC[C@H]2C)n1", "PARP1 L713F-nLuc/akaLuc ratio": 0.434}
{"compound": "Cc1cc(Nc2cc(CN3CCOCC3)c3nc(C)c(Cc4ccc(Cl)cc4F)n3n2)n[nH]1", "note": "[Gandotinib]", "PARP1 L713F-nLuc/akaLuc ratio": 1.75}
{"compound": "Cc1cn(-c2cc(NC(=O)c3ccc(C)c(Nc4nccc(-c5cccnc5)n4)c3)cc(C(F)(F)F)c2)cn1", "note": "[Nilotinib (AMN-107)]", "PARP1 L713F-nLuc/akaLuc ratio": 0.959}
{"compound": "CC(C)c1cccc(=O)c(O)c1", "note": "[Hinokitiol]", "PARP1 L713F-nLuc/akaLuc ratio": 0.993}
{"compound": "Cn1cc(-c2cn3nccc3c(-c3cnn([C@]4(CC#N)C[C@@H](C#N)C4)c3)n2)cn1", "note": "[Ropsacitinib]", "PARP1 L713F-nLuc/akaLuc ratio": 1.02}
{"compound": "CNS(=O)(=O)Nc1nccc(Cc2c(C)c3ccc(Oc4ncccn4)cc3oc2=O)c1F", "PARP1 L713F-nLuc/akaLuc ratio": 0.435}
{"compound": "O=[N+]([O-])c1cc(Nc2ccc3nonc3c2[N+](=O)[O-])ccc1Cl", "PARP1 L713F-nLuc/akaLuc ratio": 1.28}
{"compound": "Cc1ccc(OCCSc2ncccn2)c(Br)c1", "note": "[ZLN024 (hydrochloride)]", "PARP1 L713F-nLuc/akaLuc ratio": 0.863}
